Measurements published in PubChem BioAssay (EPA / NIEHS).
Calls of active or inactive are those of the source. How the source made its calls: active means hit-call score of the fitted dose curve at least 0.9, where 1 is the maximum; inactive means score below 0.9.

Experiment: ATG_M_06_CIS: Attagene CIS-FACTORIAL HepG2 Assay for M06 Transcription Factor (Internal Marker) (AID 2282950)
Settings: HepG2 Attagene CIS-FACTORIAL M06 internal marker reporter; actives raise or lower the signal
Experimental: ATG_CIS is a cell-based, multiplexed-readout assay that uses HepG2, a human liver cell line, with measurements taken at 24 hours after chemical dosing in a 24-well plate.ATG_M_06_CIS is one of 52 assay component(s) measured or calculated from the ATG_CIS assay. It is designed to make measurements of mRNA induction, a form of inducible reporter, as detected with fluorescence intensity signals by Reverse transcription polymerase chain reaction (RT-PCR) and Capillary electrophoresis technology.Data from the assay component ATG_M_06_CIS was analyzed into 1 assay endpoint. This assay endpoint, ATG_M_06_CIS, was analyzed with bidirectional fitting relative to DMSO as the negative control and baseline of activity. Using a type of inducible reporter, measures of mRNA for gain or loss-of-signal activity can be used to understand the background control at the transcription factor-level as they relate to the gene . Furthermore, this assay endpoint can be referred to as a secondary readout, because this assay has produced multiple assay endpoints where this one serves a background control function. To generalize the intended target to other relatable targets, this assay endpoint is annotated to the background measurement intended target family, where the subfamily is internal marker.
Human liver HepG2 cells are transiently transfected with multiple reporter transcription units (MRTUs) in 6-well plates using FuGene 6 reagent (Roche; 3 ml FuGene/1 mg DNA). The MRTU constructs are regulated by a cis-regulating element (promoter). […] A major difference between the CIS and TRANS system is that in CIS activities of endogenous TFs are measured, whereas the TRANS assay evaluates changes in activities of exogenous, chimeric NR-Gal4 proteins. […] At the end of 24 hour incubation, total RNA was isolated using TriZol reagent (Invitrogen). The isolated RNA is then reverse-transcribed using oligo(dT) primer and Mo-MLV reverse transcriptase (Invitrogen) with DNAse I (Ambion) treatment for 30 min. The one-tenth of the produced cDNA was amplified by PCR using Taq DNA polymerase (Invitrogen) and two reporter sequence-specific primers. The PCR products were fluorescently labeled by primer extension with 6-arboxyfluorescein (6-FAM) 5'-labeled reporter sequence-specific primer (2 min at 95 C, 20 s at 68 C and 10 min at 72 C) and these products were digested with 5U of HpaI (New England Biolabs) for 2h at 37 C. The fragments were purified using Qiaquick PCR columns (Qiagen), analyzed on an ABI 3130xL genetic analyzer (Applied Biosystems) with peak positions identified by using a set of X-rhodamine (ROX)-labeled MapMarker1000 molecular weight standards (BioVentures). The raw capillary electrophoresis data was processed using Attagraph software (Attagene).
In the case of `CS(C)(=O)=O`, the outcome is reported as “inactive”. With `[Co]` the outcome was “inactive”. For `CCCCCCC(C)OC(=O)CCCCC(=O)OC(C)CCCCCC` (stereo not given), the outcome was “inactive”. With `O=C(C=Cc1ccccc1)OCC=Cc1ccccc1` the outcome was “inactive”. In the case of `CCCCCCS`, the outcome is reported as “inactive”. With `FC(F)(F)C(F)(F)C(F)(F)CI` the outcome was “inactive”. For `O=C(O)C(F)(F)C(F)(F)C(F)(F)C(F)(F)C(F)(F)C(F)(F)C(F)(F)C(F)(F)Cl`, the outcome was “inactive”. For `O=C(O)C(F)(F)C(F)(F)C(F)F`, the outcome was “inactive”. In the case of `O=S(=O)(O)C(F)(F)C(F)(F)C(F)(F)C(F)(F)C(F)(F)C(F)(F)C(F)(F)F`, the outcome is reported as “inactive”. With `C#C[C@]1(O)CC[C@H]2[C@@H]3CCc4cc(OC)ccc4[C@H]3CC[C@@]21C` the outcome was “inactive”. For `CC(=O)Nc1ccc(N=Nc2cc(C)ccc2O)cc1`, the outcome was “inactive”. For `O=C(O)C(F)(F)C(F)(F)C(F)(F)C(F)(F)F`, the outcome was “inactive”. In the case of `CCCCCCOC(=O)c1ccccc1O`, the outcome is reported as “inactive”. With `Oc1ccc(Nc2ccccc2)cc1` the outcome was “inactive”. With `CO[Si](OC)(c1ccccc1)c1ccccc1` the outcome was “inactive”. For `CCCCOCCOCCOC(=O)CCCCC(=O)OCCOCCOCCCC`, the outcome was “inactive”. In the case of `O=C(CC(=O)C(F)(F)C(F)(F)F)C(F)(F)F`, the outcome is reported as “inactive”. With `FC(F)(F)C(F)(F)C(F)(F)C(F)(F)C(F)(F)C(F)(F)C(F)(F)I` the outcome was “inactive”. For `c1ccc(B(c2ccccc2)c2ccccc2)cc1`, the outcome was “inactive”. With `O=C(O)C(F)(OC(F)(F)C(F)(OC(F)(F)C(F)(OC(F)(F)C(F)(F)C(F)(F)F)C(F)(F)F)C(F)(F)F)C(F)(F)F` (stereo not given) the outcome was “inactive”. In the case of `CC(C)OC(=O)c1ccccc1C(=O)OC(C)C`, the outcome is reported as “inactive”. For `c1ccc(-c2ccccc2-c2ccccc2)cc1`, the outcome was “inactive”. With `FC(F)(F)C(F)(F)C(F)(F)C(F)(F)C(F)(F)C(F)(F)C(F)(F)C(F)(F)F` the outcome was “inactive”. With `CCO[Si](CCC(F)(F)C(F)(F)C(F)(F)C(F)(F)C(F)(F)C(F)(F)F)(OCC)OCC` the outcome was “inactive”. With `O=S(=O)(OCCOC(F)(F)F)C(F)(F)F` the outcome was “inactive”. For `CC/C=C\CCOC(C)=O`, the outcome was “inactive”. With `Cc1cccc(N(C)C)c1` the outcome was “inactive”. With `COC(=O)C1CCC(C(=O)OC)CC1` (stereo not given) the outcome was “inactive”. For `Nc1ccc(Oc2cccc(Oc3ccc(N)cc3)c2)cc1`, the outcome was “inactive”. With `FC(F)(F)C(F)(F)C(F)(F)C(F)(F)C(F)(F)C(F)(F)CCS` the outcome was “inactive”. With `O=C(OCCOCCOCCOC(=O)c1ccccc1)c1ccccc1` the outcome was “inactive”. With `O=C(O)C(F)(OC(F)(F)C(F)(OC(F)(F)C(F)(F)C(F)(F)F)C(F)(F)F)C(F)(F)F` (stereo not given) the outcome was “inactive”. For `CCN(Cc1cccc(S(=O)(=O)O)c1)c1ccc(C(=C2C=CC(=[N+](CC)Cc3cccc(S(=O)(=O)O)c3)C=C2)c2ccc(O)cc2S(=O)(=O)[O-])cc1`, the outcome was “inactive”. With `O=S(=O)(O)c1ccc2ccccc2c1` the outcome was “inactive”. With `O=C(O)C(F)(F)C(F)(F)C(F)(F)F` the outcome was “inactive”. For `FC(F)(F)C(F)(F)C(F)(F)C(F)(F)C(F)(F)C(F)(F)C(F)(F)Br`, the outcome was “inactive”. For `CCCCCC=O`, the outcome was “inactive”. With `CC(C)(C)C(=O)CC(=O)C(F)(F)C(F)(F)C(F)(F)F` the outcome was “inactive”. For `FC1CC(F)(F)C(F)(F)C1(F)F` (stereo not given), the outcome was “inactive”. For `O=C(O)C(F)(F)C(F)(F)C(F)(F)C(F)(F)C(F)(F)C(F)(F)C(F)(F)C(F)(F)C(F)(F)C(F)(F)C(F)(F)C(F)(F)C(F)(F)F`, the outcome was “inactive”.
